# Values joined by “and” are separate entries in the source; they are usually repeats but may differ in a detail not shown here. Equal entries are not always repeated. The panel holds about 79,000 compounds, 15% with a hit somewhere; the sample as a whole holds those more often. Some structures have more than one record in an assay (separate samples or runs), and their calls can disagree. Active and inactive are the calls of the source. Cut-off read from the data, not from the text of the source: active = growth inhibition above about 70%; inactive = the rest.
# Legend:
# [1] = NCI Yeast Anticancer Drug Screen. Data for the rad50 strain (AID 155);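 note: 0% = growth of vehicle-only cultures of the same strain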; settings: S. cerevisiae rad50 strain growth inhibition, stronger effect = higher value
# Method in brief: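 Genetically altered yeast (DNA repair pathway); compound treatment; growth inhibition vs vehicle ctrl.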
# [2] = NCI Yeast Anticancer Drug Screen. Data for the mec2-1 strain (AID 157); settings: S. cerevisiae mec2-1 strain, stronger effect = higher value
# Method in brief: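 Each compound was tested on mec2-1 yeast, a strain altered in DNA damage repair or cell cycle control. Growth inhibition is reported relative to vehicle.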
# [3] = NCI Yeast Anticancer Drug Screen. Data for the sgs1 mgt1 strain (AID 161);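 note: 0% = growth of cultures given vehicle only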; settings: S. cerevisiae sgs1 mgt1 strain, stronger effect = higher value
# Method in brief: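 Mutant yeast exposed to compound; growth scored against vehicle-only wells.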
# [4] = NCI Yeast Anticancer Drug Screen. Data for the cln2 rad14 strain (AID 165);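 note: 0% = growth equal to vehicle treated cultures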; settings: S. cerevisiae cln2 rad14 strain, stronger effect = higher value
# Method in brief: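 Test compounds were added to cln2 rad14 yeast cultures; inhibition of growth was then determined by comparison with vehicle treatment.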
# [5] = NCI Yeast Anticancer Drug Screen. Data for the bub3 strain (AID 167); settings: S. cerevisiae bub3 mutant strain, stronger effect = higher value
# Method in brief: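 Yeast carrying a defined mutation is treated with each compound, and growth is compared with that of vehicle-exposed cells to give inhibition.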
# [6] = NCI Yeast Anticancer Drug Screen. Data for the mlh1 rad18 strain (AID 175); settings: S. cerevisiae mlh1 rad18 strain growth inhibition, stronger effect = higher value
# Method in brief: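 Inhibition values reflect reduced growth of mutant yeast versus vehicle-treated controls following compound exposure; the mutations affect DNA damage repair.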
# [7] = at 5.0 µM (retest, dose inferred, filed as 0.5)
# [8] = at 50.0 µM (retest, dose inferred, filed as 5.0)
Compound,"growth inhibition [1, 7]","growth inhibition [1, 8]",growth inhibition ([1]; at 50.0 µM),"growth inhibition [2, 7]","growth inhibition [2, 8]",growth inhibition ([2]; at 50.0 µM),"growth inhibition [3, 7]","growth inhibition [3, 8]",growth inhibition ([3]; at 50.0 µM),"growth inhibition [4, 7]","growth inhibition [4, 8]",growth inhibition ([4]; at 50.0 µM),"growth inhibition [5, 7]","growth inhibition [5, 8]",growth inhibition ([5]; at 50.0 µM),"growth inhibition [6, 7]","growth inhibition [6, 8]",growth inhibition ([6]; at 50.0 µM)
CCO/C(=C\C=O)C1CCC2C3CC=C4CC(OC(C)=O)CCC4(C)C3CCC12C (stereo unspecified),7% (inactive),45% (inactive),63.4% (inactive),-1% (inactive),75% (active),51.5% (inactive),8% (inactive),86% (active),55.9% (inactive),2% (inactive),53% (inactive),55.1% (inactive),-3% (inactive),74% (active),23.4% (inactive),14% (inactive),94% (active),53.5% (inactive)
CCOc1ccc(N/N=C(\CCC(=O)O)C(=O)O)cc1,-6% (inactive),92% (active),96% (active),-9% (inactive),77% (active),81% (active),-3% (inactive),84% (active),50.2% (inactive),-64% (inactive),94% (active),94.1% (active),-15% (inactive),-45% (inactive),86.7% (active),-5% (inactive),96% (active),95.2% (active)
OC(C/C=C/c1ccccc1)(c1ccccc1)c1ccccc1,3% (inactive),39% (inactive),97% (active) and 97.5% (active),-1% (inactive),48% (inactive),98.7% (active),7% (inactive),52% (inactive),98.1% (active) and 98.2% (active),7% (inactive),55% (inactive),96.9% (active) and 98.2% (active),29% (inactive),83% (active),96.8% (active) and 97.7% (active),-2% (inactive),61% (inactive),97.4% (active) and 98.2% (active)
CC(C)OP(=O)(OC(C)C)C(=Nc1ccccc1)NNc1ccc([N+](=O)[O-])cc1,-22% (inactive),-15% (inactive),71.1% (active),-21% (inactive),2% (inactive),16.6% (inactive),-13% (inactive),15% (inactive),22.7% (inactive),-33% (inactive),-6% (inactive),-18.8% (inactive),-17% (inactive),-20% (inactive),43.6% (inactive),-8% (inactive),7% (inactive),44% (inactive)
COc1cccc(OCCC#N)c1,2% (inactive),27% (inactive),-6.7% (inactive) and 72.8% (active),-1% (inactive),0% (inactive),4.05% (inactive) and 4.85% (inactive),-1% (inactive),12% (inactive),-5.2% (inactive) and 31.4% (inactive),-7% (inactive),-1% (inactive),-34.8% (inactive) and 20.4% (inactive),-6% (inactive),-5% (inactive),-8.35% (inactive) and -22.1% (inactive),4% (inactive),19% (inactive),-1.9% (inactive) and 44.9% (inactive)
CCN(CC)c1ccc(/C=C/c2ccnc3ccccc23)cc1,-11% (inactive) and 0% (inactive),95% (active) and 98% (active),99% (active) and 98.3% (active),-3% (inactive) and 1% (inactive),98% (active) and 99% (active),99% (active) and 97.8% (active),4% (inactive) and -3% (inactive),94% (active) and 98% (active),99.1% (active) and 98.5% (active),-10% (inactive) and 7% (inactive),97% (active) and 98% (active),98.6% (active) and 97.5% (active),28% (inactive) and -4% (inactive),98% (active) and 99% (active),98.7% (active) and 98.3% (active),17% (inactive) and 16% (inactive),97% (active) and 98% (active),98.3% (active) and 97.4% (active)
Nc1nnc(/C=C/c2ccccc2)o1,2% (inactive),-22% (inactive),19.5% (inactive),8% (inactive),-21% (inactive),-21.6% (inactive),-8% (inactive),-9% (inactive),-4.6% (inactive),1% (inactive),-4% (inactive),42.2% (inactive),1% (inactive),-4% (inactive),-1.9% (inactive),7% (inactive),21% (inactive),-10.2% (inactive)

# From PubChem BioAssay (NCI)
